Reference: PubChem BioAssay

The compounds below were run against Pro-neuregulin-1, membrane-bound isoform (Homo sapiens) (UniProt Q02297) (assay: NRG1 binders on small-molecule microarrays, primary screen, psychiatric disease protein project, biochemical, small-molecule microarray, fluorescence 635/667 (AID 1075;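 also: score combines 667 nm spot fluorescence with signal to noise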)). Conditions: NRG1 binding, 635 nm fluorescence, higher = more signal.
Sequence of Pro-neuregulin-1, membrane-bound isoform (Homo sapiens) (Q02297 whole entry, looked up, canonical isoform): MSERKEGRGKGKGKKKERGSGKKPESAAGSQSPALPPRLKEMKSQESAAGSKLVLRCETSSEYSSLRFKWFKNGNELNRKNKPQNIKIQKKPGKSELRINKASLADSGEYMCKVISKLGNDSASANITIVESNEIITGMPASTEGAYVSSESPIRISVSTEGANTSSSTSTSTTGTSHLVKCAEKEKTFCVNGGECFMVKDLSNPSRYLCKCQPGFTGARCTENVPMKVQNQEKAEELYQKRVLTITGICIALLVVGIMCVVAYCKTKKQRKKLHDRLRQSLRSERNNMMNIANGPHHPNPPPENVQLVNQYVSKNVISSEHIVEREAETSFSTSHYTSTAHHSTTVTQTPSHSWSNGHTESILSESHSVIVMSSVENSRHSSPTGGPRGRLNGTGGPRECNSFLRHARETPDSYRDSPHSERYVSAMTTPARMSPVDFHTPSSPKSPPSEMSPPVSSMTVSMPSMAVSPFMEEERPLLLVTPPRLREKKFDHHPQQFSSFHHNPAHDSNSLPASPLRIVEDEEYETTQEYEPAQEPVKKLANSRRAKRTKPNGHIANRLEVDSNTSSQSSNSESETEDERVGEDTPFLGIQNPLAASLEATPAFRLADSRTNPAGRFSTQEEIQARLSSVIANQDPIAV

Q: With `O=C1C2C=CC(C(O)c3ccc([N+](=O)[O-])cc3)N(Nc3ccccc3)C2C(=O)N1c1ccccc1` (centres undefined) as the compound, how does the composite z-score read?
A: 1.07

Q: With `CC(=O)NCCCC[C@@H]1NC(=O)[C@H]2C[C@@H](C(=O)NCCCCCC[N+](C)(C)C)[C@@H](c3ccc(O)cc3)N2C1=O` as the compound, how does the composite z-score read?
A: 1.35

Q: With `CCCC[C@H]1OB(O)C[C@H]2C1=C(COC)C[C@H]1C(=O)C=CC(=O)[C@H]12` as the compound, how does the composite z-score read?
A: -0.279

Q: How did the composite z-score turn out when `C[C@@H](OCc1ccccc1)C1NC(=O)[C@@]23C(=O)N[C@@H](Cc4ccccc4)C2[C@H](C)[C@@]2(C)O[C@H]2C3/C=C/C/C=C\CNC(=O)[C@H](Cc2ccccc2)NC1=O` (some centres undefined) was run?
A: -0.239

Q: How did the composite z-score turn out when `C=CCC(OC(C)=O)[C@@H]1[C@@H](N(Cc2ccc(-c3cccc(C(F)(F)F)c3)o2)C(=O)c2cccc3ccccc23)c2cc(OCCCO)ccc2N1C(=O)c1ccc2ccccc2c1` (some centres undefined) was run?
A: 0.62

Q: With `COCCn1c(C(=O)N2CCCC2)cc2c1C[C@H]1CN(C(=O)c3ccccc3)[C@@](Cc3ccccc3)(C(=O)OC)[C@@H]21` as the compound, how does the composite z-score read?
A: 2.16

Q: Which composite z-score does the source give for `C=CC[C@@]12N=C(c3ccc(OCCCO)cc3)O[C@@H]1c1ccccc1N(Cc1ccccc1)C2=O` here?
A: 1.44

Q: With `C[C@]1(C(=O)NCC(F)(F)F)c2ccccc2C(=O)N(Cc2ccc(OC(F)(F)F)cc2)[C@H]1c1ccc(CO)cc1` as the compound, how does the composite z-score read?
A: 0.0763

Q: Which composite z-score does the source give for `O=C1N(CCS(=O)(=O)c2ccccc2)c2ccccc2[C@@H]2OC(c3ccc(OCCCO)cc3)=N[C@]12CCS(=O)(=O)c1ccccc1` here?
A: 0.195

Q: `CN(C)CCCC[C@@H]1NC(=O)[C@@H]2C[C@H](C(=O)NCCCCCCNC(=O)CS)[C@H](c3cccc(OCCO)c3)N2C1=O` was tested. Which composite z-score did it give?
A: 0.67

Q: `[N-]=[N+]=Nc1ccccc1[C@@H]1OC(c2ccc(OCCCO)cc2)=N[C@]1(Cc1ccccc1)C(N)=O` was tested. Which composite z-score did it give?
A: 1.17

Q: `C=CC[C@]1(C(=O)N(C)C)COC(c2ccc(OCCCO)cc2)=N1` was tested. Which composite z-score did it give?
A: 1.83

Q: `O=C1O[C@@H](c2ccccc2)[C@@H](c2ccccc2)N2[C@@H](c3ccc(O)cc3)[C@]3(C(=O)Nc4ccc(C#CC5=CCCCC5)cc43)[C@@H](C(=O)N3CCCCCCC3)[C@H]12` was tested. Which composite z-score did it give?
A: 0.705

Q: `CCCCC(=C=CC[C@@H](O)c1cccc(OCCO)c1)C[C@@H](O)COCc1ccccc1` was tested. Which composite z-score did it give?
A: 0.679

Q: For `[N-]=[N+]=NCc1ccccc1C[C@]1(C(=O)O)COC(c2ccc(OCCCO)cc2)=N1`, which composite z-score is on record?
A: 1.57

Q: With `COC(=O)[C@]1(CO)N=C(c2ccc(OCCCO)cc2)O[C@@H]1c1ccccc1CN=[N+]=[N-]` as the compound, how does the composite z-score read?
A: -0.12

Q: `COc1ccc(NN2C(C(O)c3cc(C(F)(F)F)cc(C(F)(F)F)c3)C=CC3C(=O)N(C4CCCCC4)C(=O)C32)cc1` (centres undefined) was tested. Which composite z-score did it give?
A: 1.02

Q: How did the composite z-score turn out when `CN(C)CCCC[C@@H]1NC(=O)[C@H]2C[C@@H](C(=O)NCc3ccc(F)cc3)[C@@H](c3ccc(O)cc3)N2C1=O` was run?
A: 0.865

Q: For `CCCC=C(CCC)[C@@H](NC(=O)c1ccccc1)c1ccc(C(=O)OC)cc1`, which composite z-score is on record?
A: -0.0843

Q: Which composite z-score does the source give for `C=CCC(OC(C)=O)[C@@H]1[C@@H](N(Cc2cccc3ccccc23)C(=O)c2cccc3ccccc23)c2cc(OCCCO)ccc2N1C(=O)Cc1ccc2ccccc2c1` (some centres undefined) here?
A: -0.371

Q: Which composite z-score does the source give for `C=C(COC)/C(=C/C[C@@H](OC(C)=O)c1ccccc1OCCO)c1cc(C(=O)OC)ccc1OC` here?
A: 1.48

Q: Which composite z-score does the source give for `CO[C@H]1O[C@H](CO)[C@@H](OC(=O)Nc2ccc(C(F)(F)F)cc2)[C@H](OC(=O)Nc2ccccc2-c2ccccc2)[C@@H]1OC(=O)Nc1ccccc1-c1ccccc1` here?
A: 1.77

Q: `CCOC(=O)C[C@H]1[C@H](OC(=O)c2ccc(-c3ccccc3)cc2)[C@@H](NC(=O)CC(C)C)c2cc(OCCCO)ccc2N1C(=O)Cc1ccc(OC)cc1` was tested. Which composite z-score did it give?
A: 0.828

Q: Which composite z-score does the source give for `CCOC(=O)C[C@H]1[C@H](OC(=O)c2cc3ccccc3oc2=O)[C@@H](NC(=O)C2CCCCC2)c2cc(OCCCO)ccc2N1C(=O)Cc1ccc(OC)cc1` here?
A: 0.052

Q: How did the composite z-score turn out when `N#Cc1ccc(C(O)C2C=CC3C(=O)NC(=O)C3N2Nc2ccccn2)cc1` (centres undefined) was run?
A: 1.41

Q: With `O=C1C2C=CC(C(O)c3cccs3)N(Nc3ccccc3)C2C(=O)N1c1ccccc1` (centres undefined) as the compound, how does the composite z-score read?
A: 0.97

Q: Which composite z-score does the source give for `COC(=O)[C@@]1(Cc2ccc(OC)cc2)[C@H]2c3cc(C(=O)N4CCCC4)n(CCc4ccc(OC)c(Br)c4)c3C[C@H]2CN1C(=O)c1ccccc1` here?
A: 2.17

Q: How did the composite z-score turn out when `CO[C@H]1O[C@H](CO)[C@@H](OC(=O)Nc2ccc(C(F)(F)F)cc2)[C@H](OC(=O)Nc2ccccc2-c2ccccc2)[C@H]1OC(=O)Nc1ccccc1-c1ccccc1` was run?
A: 0.802

Q: For `CCOC(=O)C1=C(C(=O)OCC)N(S(=O)(=O)CC[Si](C)(C)C)[C@H](c2ccccc2)CC1`, which composite z-score is on record?
A: -0.0059
